# Source: PubChem
# An excerpt weighted towards active compounds, which were near 3.5% of everything screened.
# BH1578 lux ind: inducers of Vibrio cholerae quorum light production without autoinducers, primary screen, BH1578 luxS cqsA deficient, single point; V. cholerae BH1578 lux reporter, luminescence, 6 h; activation, % at 18.7 µM; actives 0.16% (n = 350,000); AID 588436, 2011; in the data active means activation mostly above about 9.7%, no sharp cut-off; inconclusive means no clear call, values can overlap the other calls; inactive means mostly below about 3.7%
# BoNT-A LC inh2: BoNT/A light chain protease inhibitors, primary screen, biochemical, flow cytometry, MLPCN library; Botulinum neurotoxin type A light chain protease (Clostridium botulinum A str. ATCC 3502); multiplex microsphere protease substrate cleavage; inhibition, % at 10 µM; actives 0.17% (n = 360,000); AID 588499, 2011; further: plate controls were buffer without enzyme for full effect and enzyme alone for no effect
# Anthrax LF inh2: Bacillus anthracis LF protease inhibitors, primary screen, biochemical, multiplex microsphere, MLPCN library; multiplex microsphere protease cleavage assay; Lethal factor (Bacillus anthracis), P15917; inhibition, % at 10 µM; actives 0.12% (n = 360,000); further: plate controls were buffer without enzyme for full effect and enzyme alone for no effect
# Target sequence (P15917 whole entry, looked up): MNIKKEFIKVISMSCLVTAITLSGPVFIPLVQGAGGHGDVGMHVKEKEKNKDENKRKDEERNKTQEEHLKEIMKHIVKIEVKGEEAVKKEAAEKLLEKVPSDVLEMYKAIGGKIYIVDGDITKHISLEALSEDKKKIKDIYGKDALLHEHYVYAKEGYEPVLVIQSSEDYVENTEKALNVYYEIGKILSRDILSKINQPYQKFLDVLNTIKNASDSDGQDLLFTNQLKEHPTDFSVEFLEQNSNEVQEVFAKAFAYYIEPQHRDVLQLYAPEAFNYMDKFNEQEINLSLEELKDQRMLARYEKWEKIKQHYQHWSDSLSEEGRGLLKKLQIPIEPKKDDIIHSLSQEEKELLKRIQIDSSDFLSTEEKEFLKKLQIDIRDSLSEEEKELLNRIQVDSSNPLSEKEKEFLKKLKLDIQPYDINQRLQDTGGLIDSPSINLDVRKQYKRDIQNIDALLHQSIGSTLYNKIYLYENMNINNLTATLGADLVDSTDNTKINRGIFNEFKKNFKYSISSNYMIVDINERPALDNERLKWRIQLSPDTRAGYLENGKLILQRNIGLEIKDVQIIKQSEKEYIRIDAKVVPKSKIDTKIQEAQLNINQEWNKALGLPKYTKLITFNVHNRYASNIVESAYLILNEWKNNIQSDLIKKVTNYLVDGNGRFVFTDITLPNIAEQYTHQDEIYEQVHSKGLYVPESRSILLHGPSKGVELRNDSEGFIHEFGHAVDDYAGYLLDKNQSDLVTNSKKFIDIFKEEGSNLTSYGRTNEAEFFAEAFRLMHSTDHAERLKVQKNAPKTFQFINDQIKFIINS
# Autofluor counter: flagged as autofluorescent in microsphere protease counterscreen. compound autofluorescence counterscreen, microsphere flow cytometry; hits give high values. fluorescence intensity (test concentration not listed). actives 3.1% (n = 360,000); in the data active means fluorescence intensity above about 16000; inconclusive means no clear call, values can overlap the other calls
# BoNT-F LC inh: BoNT/F light chain protease inhibitors, primary screen, biochemical, flow cytometry, MLPCN library; Botulinum neurotoxin type F light chain protease (Clostridium botulinum); actives 0.22% (n = 360,000); Multiplex microsphere protease cleavage assay; AID 588497, 2011; inhibition, % at 10 µM; in the data active means inhibition above about 35%, passing the limit was not always enough; inconclusive means no clear call, values can overlap the other calls; further: plate controls were buffer without enzyme for full effect and enzyme alone for no effect
# Active calls of the source: *; i = inactive; ? = inconclusive; nt = not tested or not shown. Unless noted, no stated cut-off is given here; in the data, active means inhibition above about 30%; inconclusive means no clear call, values can overlap the other calls; inactive means below that.
SMILES,BH1578 lux ind,BoNT-A LC inh2,Anthrax LF inh2,Autofluor counter,BoNT-F LC inh
COc1ccc(S(=O)(=O)NCc2ccncc2)cc1OC,1,-2,0,23943*,-2
COc1ccccc1NC(=O)Nc1ccc2c(c1)OCCO2,i,0,-4,9310,-4
Cc1ccc(CNC(=O)C(C)OC(=O)c2ccco2)cc1 (configuration not stated),1,?,0,22466*,4
COc1ccccc1CCNC(=O)Cc1cccs1,0,-1,0,3650,-5
O=C(O)c1ccccc1C(=O)Nc1ccc(Nc2ccccc2)cc1,-6,0,-8,3663,-31
COc1ccc(-c2csc(N(Cc3ccco3)C(=O)c3cccs3)n2)cc1,0,-1,-10,4258,-8
COc1ccc(CNc2nc3c(c(=O)n(Cc4ccc(Br)cc4)c(=O)n3C)n2C)cc1,0,-2,-5,20995*,-6
Cc1onc(-c2c(Cl)cccc2Cl)c1C(=O)NCCN1CCOCC1,i,0,0,10476,7
Cc1ccc(Cl)cc1NC(=O)NCc1ccccn1,-1,4,-1,4055,20
COc1ccc(CN2CCN(S(=O)(=O)c3ccc(F)cc3)CC2)c(OC)c1OC,-5,1,-4,21826*,4
Cc1cc(C)cc(N(C(=O)Cc2cccs2)C(C(=O)NC2CCCCC2)c2ccccn2)c1 (configuration not stated),0,?,-1,23274*,-2
CC(CCC(=O)Nc1nncs1)C(=O)O (configuration not stated),0,0,0,5309,2
CSc1ccccc1C(=O)NC1CCCCC1,i,2,-5,22309*,1
CCn1c(CNc2cccc(C(F)(F)F)c2)n[nH]c1=S,i,0,-1,2554,-3
COc1ccc(N(CC(=O)Nc2ccc(S(=O)(=O)N3CCCCC3)cc2)S(C)(=O)=O)cc1OC,i,?,1,19464*,1
COc1ccc(C(=O)N2CCN(c3ccccc3)CC2)cc1S(=O)(=O)N1CCCC1,i,4,4,4173,4
CN(C)CCNC(=O)c1ccc(Cl)s1,0,?,-1,17028*,-5
N/C(=N/OCC(=O)Nc1cccc2ccccc12)c1nonc1N,-3,-2,2,17291*,-3
O=C(NCCc1ccccc1)/C(=C\c1ccc([N+](=O)[O-])cc1)NC(=O)c1ccc(Br)cc1,0,4,-2,7242,8
O=C(CCc1nc2ccccc2c(=O)[nH]1)Nc1nnc(SCc2ccc(F)cc2)s1,i,3,-3,5722,8
Cc1cccc(C(=O)Nc2ccc(S(=O)(=O)Nc3nc(C)cc(C)n3)cc2)c1,-2,-2,-10,4031,?
C=C(C)C1CC=C(C)/C(=N/NC(=O)COc2ccc(C)cc2)C1 (configuration not stated),-2,2,0,21182*,2
Nn1c(SCc2nc3ccccc3[nH]2)nnc1-c1cccnc1,i,0,-2,22326*,0
Cc1oc(-c2ccccc2F)nc1CN1CCC(C(=O)NCc2cccs2)CC1,2,1,-2,21985*,0
O=S(=O)(Nc1ccc2nc(N3CCOCC3)sc2c1)c1ccc(Cl)cc1,i,-1,-2,?,-12
SMILES,BH1578 lux ind,BoNT-A LC inh2,Anthrax LF inh2,Autofluor counter,BoNT-F LC inh
O=C(c1ccc2c(c1)OCO2)C1CCCN(Cc2c(F)ccc(F)c2F)C1 (configuration not stated),0,1,2,5250,2
O=S(=O)(Nc1ccc2c(c1)OCO2)c1ccccc1,1,?,-2,23731*,-8
COc1cccc(CNc2ncc(Br)cc2Br)c1O,-1,0,0,3394,1
COc1ccccc1N1CCN(Cc2ccco2)CC1,0,3,-3,7355,11
Cc1cnn(CCC(=O)NNC(=S)Nc2cccc(Cl)c2)c1,0,3,0,21961*,6
Cc1ccc2c(c1)CCCN2C(=O)c1c(C)noc1C,-1,2,-6,22666*,3
CN(C)C(=O)CSc1nnc(C23CC4CC(CC(C4)C2)C3)o1,-1,?,-12,22684*,-1
COC(=O)c1ccccc1NC(=O)C1CCCCC1C(=O)O (configuration not stated),i,?,-3,23211*,-2
CN(c1ccccc1)S(=O)(=O)c1cccc(NC(=O)C2CC(=O)N(Cc3ccccc3)C2)c1 (configuration not stated),i,-2,-7,6424,-16
COc1cc(C(=O)NNC(=O)c2ccccc2Br)ccc1OCC(=O)N1CCOCC1,0,6,-4,?,-1
O=C(Nc1ccc(Cl)c(Cl)c1)Nc1nccs1,i,0,-8,4640,-8
COc1ccccc1N1CCN(Cc2c(F)cccc2Cl)CC1,6,-1,-1,21264*,-2
CC1(C(=O)NS(=O)(=O)c2ccc(F)cc2F)CCN1C(=O)CC1CCCCC1 (configuration not stated),i,0,-1,3830,-4
CCCCNC(=O)c1sc2nc(C)cc(COC)c2c1-n1cccc1,-1,-2,-6,16799*,-5
COc1ccc(C2/C=C\CN(Cc3ccc(N(C)C)cc3)CC(=O)N2Cc2ccc(F)cc2)cc1 (configuration not stated),i,0,3,3563,2
Cc1ccc(CC(=O)NCCN2CCOCC2)cc1,0,2,3,3023,36*
O=C(Nc1ccc(S(=O)(=O)N2CCCCCC2)cc1)c1ccco1,-2,-1,-6,4270,-11
CCOc1ccc2ccccc2c1C(=O)N1CCN(c2ccccc2)CC1,-1,6,1,21404*,6
COc1ccc(CCNC(=O)c2cccc(-n3cnnn3)c2)cc1,-3,0,-5,3683,-2
O=C(Cn1c(=S)[nH]c2ccccc2c1=O)N1CCC2(CC1)OCCO2,i,-4,-4,24695*,-7
O=C(COc1ccc(Br)cc1)OCCN1CCCCC1,i,-2,-8,3901,8
O=C(NCCC1=CCCCC1)C(=O)NCc1ccccc1Cl,0,?,1,16906*,-5
COC(=O)C1=C(C)NC2=C(C(=O)CC(C)(C)C2)C1c1cccc(C)n1 (configuration not stated),i,0,0,23176*,-1
O=C(OCc1cccc(F)c1)c1cc2ccccc2cc1O,-1,4,23,3845,?
O=C(c1ccco1)n1c(=S)nc2ccccn21,i,1,0,22668*,2
O=C(COC(=O)COc1ccc2ccccc2c1)NCC(F)(F)F,i,4,-6,4574,37*
